Drawing on PubChem BioAssay AID1026 (Columbia University Molecular Screening Center, 2008), this text covers inhibition for 39 molecules.

Active and inactive are the calls of the source. No rule for the calls is given here.

Bifunctional epoxide hydrolase 2 (Homo sapiens), sequence (P34913 whole entry, looked up): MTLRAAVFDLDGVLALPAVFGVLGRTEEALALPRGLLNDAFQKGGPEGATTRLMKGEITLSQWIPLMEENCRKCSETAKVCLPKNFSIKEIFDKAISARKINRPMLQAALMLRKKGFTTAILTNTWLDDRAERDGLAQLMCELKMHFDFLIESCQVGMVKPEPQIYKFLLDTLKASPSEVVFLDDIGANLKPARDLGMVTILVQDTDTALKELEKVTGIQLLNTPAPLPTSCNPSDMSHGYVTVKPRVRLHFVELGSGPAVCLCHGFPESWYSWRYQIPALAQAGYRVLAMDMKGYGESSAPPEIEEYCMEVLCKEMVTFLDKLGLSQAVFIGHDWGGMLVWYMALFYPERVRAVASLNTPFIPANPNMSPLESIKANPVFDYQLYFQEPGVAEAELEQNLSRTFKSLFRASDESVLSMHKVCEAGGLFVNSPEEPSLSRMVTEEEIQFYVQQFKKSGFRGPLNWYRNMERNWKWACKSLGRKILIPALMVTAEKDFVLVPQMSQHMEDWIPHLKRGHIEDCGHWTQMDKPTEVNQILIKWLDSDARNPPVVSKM

This assay concerns the target Bifunctional epoxide hydrolase 2 (Homo sapiens) (UniProt P34913). Kind of assay: sEH inhibitor concentration-response potency, dose response, biochemical, human sEH, fluorescence, Infinite200 (AID 1026). The note with it: recombinant human sEH, fluorogenic substrate, at 0.2 µM, stronger effect = higher value.
By inhibition is commonly meant the share of the control response that was lost under treatment. For the molecule `Cc1cc(N2CCCC(C(=O)Nc3ccc4c(c3)CCC4)C2)n2ncnc2n1` (centres undefined), the inhibition was 50.2% (inactive).

As to `O=C(Nc1ccc(OC(F)F)cc1)Nc1cccc(C(F)(F)F)c1`, the inhibition was 63.2% (inactive).

Regarding `Cc1cc2nc(-c3ccc(SCC(=O)N4CCN(C(=O)c5ccco5)CC4)nc3)[nH]c2cc1C`, the inhibition is 48% (inactive).

For `O=C(Nc1ccc2c(c1)OCCO2)NC1CCCCC1`, the inhibition is 52.7% (inactive).

With `Cc1nn(Cc2ccccc2Cl)c(C)c1NC(=O)NC12CC3CC(CC(C3)C1)C2`, the inhibition was 66% (inactive).

For the molecule `O=C(Nc1ccc(N2CCOCC2)cc1)Nc1ccc(Cl)c(Cl)c1`, the inhibition is 40% (inactive).

Regarding `COc1ccc(CCNC(=O)c2ccc3c(c2)NC(=O)C(N2CCOCC2)S3)cc1OC` (centres undefined), the inhibition is 49.2% (inactive).

As for `CSc1cccc(NC(=O)Nc2ccc(Cl)cc2)c1`, the inhibition was 59.3% (inactive).

In the case of `O=C(/C=C/c1cc2c(cc1Br)OCO2)NCc1ccc(Cl)cc1`, the inhibition was 60.5% (inactive).

`Cc1noc(C)c1COc1cccc(C(=O)NCc2ccccc2Cl)c1`: the inhibition is 52.4% (inactive).

With `Cc1oc(-c2ccccc2F)nc1CN1CCC(C(=O)NCCC2=CCCCC2)CC1`, the inhibition was 56.5% (inactive).

For the molecule `COc1ccccc1NS(=O)(=O)c1cccc(C(=O)NN)c1`, the inhibition was 42.3% (inactive).

In the case of `NNC(=O)c1cccc(COc2cccc(Br)c2)c1`, the inhibition is 37.1% (inactive).

In the case of `O=C(NCCC1=CCCCC1)c1ccc(Cl)c(S(=O)(=O)N2CCOCC2)c1`, the inhibition is 68.1% (inactive).

As for `Cc1cc2cc(CNC(=O)NC3CCCCC3)ccc2[nH]1`, the inhibition was 60% (inactive).

For the molecule `CCc1ccc(/C=N/NC(=O)c2ccc(OC3CCCC3)cc2)s1`, the inhibition was 65.8% (inactive).

Consider `CCCCCC(=O)Nc1ccc2oc(-c3cncc(Br)c3)nc2c1`, for which the inhibition was 51.2% (inactive).

Consider `O=C(CCSc1ccc(Cl)cc1)NC12CC3CC(CC(C3)C1)C2`, for which the inhibition was 46.4% (inactive).

In the case of `C/C(=N\NC(=O)Cc1cccn1C)c1cccc2ccccc12`, the inhibition is 40.4% (inactive).

Turning to `O=C(NCc1ccc2c(c1)OCO2)C1CCN(c2ccc(S(=O)(=O)N3CCCC3)cc2)CC1`, the inhibition is 52.2% (inactive).

With `O=C(NCCC1=CCCCC1)c1ccc(F)c(S(=O)(=O)N2CCOCC2)c1`, the inhibition is 60.6% (inactive).

Take `Cc1c(Cl)c([N+](=O)[O-])nn1Cc1ccc(C(=O)N/N=C\c2cccc(Br)c2)o1`: the inhibition is 66.8% (inactive).

With `COc1ccc(-c2nc3cc(NC(=O)Cc4ccc(OC)c(OC)c4)ccc3o2)cc1`, the inhibition is 52.1% (inactive).

With `O=C(N[C@@H](Cc1ccccc1)C(=O)NC1CCCCCC1)c1ccco1`, the inhibition is 36.3% (inactive).

Turning to `Cc1nc2cc(NC(=O)NCCC3=CCCCC3)ccc2o1`, the inhibition was 45% (inactive).

Take `CCOc1ccc(NC(=O)Nc2ccc(N(C)C(C)=O)cc2)cc1`: the inhibition is 54.1% (inactive).

`O=C(NCc1ccccc1Cl)c1ccc(Cn2cc(C(F)(F)F)ccc2=O)cc1`: the inhibition was 52.6% (inactive).

With `COc1ccc(C2CCCN2C(=O)Nc2ccc(Cl)cc2)cc1OC` (centres undefined), the inhibition was 71.3% (inactive).

As to `CCC(C)NC(=O)Nc1ccc2c(c1)N(C)C(=O)c1ccccc1S2` (centres undefined), the inhibition is 59.7% (inactive).

For `CCOC(=O)c1sc(NC(=O)c2ccc(C)s2)cc1C`, the inhibition is 59.1% (inactive).

As for `Cn1c(C(=O)N2CCCC(C(=O)NCCCSC3CCCCC3)C2)cc2sccc21` (centres undefined), the inhibition is 49.4% (inactive).

Consider `O=C(NCCC1=CCCCC1)NC1CCCCC1`, for which the inhibition is 70.5% (inactive).

As for `CC(C)CN1C(=O)c2ccc(C(=O)NCc3ccc4c(c3)OCO4)cc2C1=O`, the inhibition was 56% (inactive).

Turning to `Cc1ccc(N(CC(=O)NC2CCCCC2)C(=O)c2ccc(C)s2)cc1`, the inhibition is 43.7% (inactive).

On to `O=C(NC1CCCCCCC1)C1CCN(S(=O)(=O)N2CCC3(CC2)OCCO3)CC1`, for which the inhibition is 49.5% (inactive).

As to `CC(Cc1cccs1)NC(=O)Nc1ccc(Cl)c(Cl)c1` (centres undefined), the inhibition was 65.5% (inactive).

Regarding `Cc1ccc(SCCC(=O)NCCSCc2ccccc2C)cc1`, the inhibition is 52.5% (inactive).

On to `CC(c1ccccc1)N1CCn2c(nc3cc(NC(=O)NC4CCCCC4)ccc32)C1` (centres undefined), for which the inhibition is 70.1% (inactive).

In the case of `COc1cccc(CNC(=O)C2CCC(CNS(=O)(=O)c3cccc4nsnc34)CC2)c1` (centres undefined), the inhibition was 50.1% (inactive).
